The record followed here is PubChem BioAssay.

A number with no mark means an inactive call. The source made the active and inactive calls. Rule as the data show it, unless noted: active = inhibition above about 33%; inactive = the rest.

Experiment [1] addresses Nuclear receptor coactivator 1 (Homo sapiens) (UniProt Q15788). The experiment can be described thus: NCOA1 GAL4-fusion reporter inhibition – cell-based, luminescence, quadruplicate, confirmation (AID 588820;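 active = mean inhibition above 46.68%, the untreated control wells mean plus 3 SD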;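 also: 0% = DMSO wells and 100% = gossypol 36 µM treated wells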). Particulars: HEK293 GAL4-SRC1 luciferase reporter, at 3.6 µM, stronger effect = higher value. A general note: Reporter assays use an easily measured gene product as a stand-in for the process of interest.

A short description of experiment [2]: repression of VP16-driven luciferase reporter – cell-based, luminescence, high throughput, counter-screen for SRC1 inhibitor project (AID 588824; in the data active = inhibition above about 25%). To be noted: cell-based VP16 transactivation luciferase luminescence; at 3.6 µM; stronger effect = higher value.
A short description of experiment [3]: StAR promoter reporter inhibitors, counter-screen for LRH-1 inverse agonist project, cell-based, luminescence, high throughput (AID 651611; in the data active = inhibition above about 28%). To be noted: StAR promoter luciferase reporter counterscreen, at 3.6 µM, stronger effect = higher value. A general note: A counterscreen serves to expose hits that act by an unwanted route or on another target.
Experiment [4] deals with Nuclear receptor subfamily 5 group A member 2 (Homo sapiens) (UniProt O00482). The experiment can be described thus: NR5A2 activity suppression in reporter cells – cell-based, luminescence, confirmation (AID 651613; in the data active = inhibition above about 42%;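 also: HEK293T cells co-transfected with LRH-1 and StAR promoter luciferase reporter; 0% = vehicle wells and 100% = parental cells lacking receptor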). To be noted: cell-based LRH-1 luciferase reporter, inverse agonism; at 3.6 µM; stronger effect = higher value.
Chain of Nuclear receptor subfamily 5 group A member 2 (Homo sapiens) (O00482 whole entry, looked up): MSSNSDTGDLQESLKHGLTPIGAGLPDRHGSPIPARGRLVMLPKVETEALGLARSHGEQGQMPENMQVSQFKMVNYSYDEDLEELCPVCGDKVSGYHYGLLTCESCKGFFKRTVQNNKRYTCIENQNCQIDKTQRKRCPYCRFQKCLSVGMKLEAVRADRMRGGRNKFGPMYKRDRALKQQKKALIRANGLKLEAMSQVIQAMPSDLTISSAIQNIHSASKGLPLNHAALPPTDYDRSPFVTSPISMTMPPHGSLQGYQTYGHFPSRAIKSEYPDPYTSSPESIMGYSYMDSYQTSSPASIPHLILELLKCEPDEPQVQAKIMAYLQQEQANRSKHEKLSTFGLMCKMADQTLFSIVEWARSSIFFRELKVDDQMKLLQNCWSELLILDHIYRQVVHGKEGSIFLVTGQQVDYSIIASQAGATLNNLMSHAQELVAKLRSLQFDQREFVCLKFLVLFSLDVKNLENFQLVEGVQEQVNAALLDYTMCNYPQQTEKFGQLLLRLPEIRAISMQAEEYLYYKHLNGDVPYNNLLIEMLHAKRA
The target in experiment [5] is Steroidogenic factor 1 (Homo sapiens) (UniProt Q13285). The experiment can be described thus: inverse agonism at SF1 nuclear receptor – cell-based, luminescence, high throughput, counter-screen for LRH-1 inverse agonist project (AID 651614; in the data active = inhibition above about 44%;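 also: cells cotransfected with StAR promoter reporter and SF1 expression vector; 0% = vehicle on cells with receptor and 100% = vehicle on cells lacking receptor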). To be noted: cell-based SF1 luciferase reporter, at 3.6 µM, stronger effect = higher value.
Chain of Steroidogenic factor 1 (Homo sapiens) (Q13285 whole entry, looked up, the tested form may be a part): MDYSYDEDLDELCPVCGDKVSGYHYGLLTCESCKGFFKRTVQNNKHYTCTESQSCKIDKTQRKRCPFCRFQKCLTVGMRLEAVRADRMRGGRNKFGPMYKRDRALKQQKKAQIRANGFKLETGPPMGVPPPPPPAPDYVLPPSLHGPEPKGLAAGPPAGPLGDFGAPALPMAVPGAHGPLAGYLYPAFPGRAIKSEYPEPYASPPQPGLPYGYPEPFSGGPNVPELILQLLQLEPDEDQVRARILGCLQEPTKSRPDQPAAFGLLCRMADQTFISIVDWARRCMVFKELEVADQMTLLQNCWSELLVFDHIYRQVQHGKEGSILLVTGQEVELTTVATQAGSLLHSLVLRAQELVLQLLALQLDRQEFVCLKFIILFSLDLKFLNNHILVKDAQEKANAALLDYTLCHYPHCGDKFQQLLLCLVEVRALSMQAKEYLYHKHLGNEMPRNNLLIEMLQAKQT
A short description of experiment [6]: compounds suppressing VP16-driven luciferase signal – cell-based, luminescence, high throughput, counter-screen for LRH-1 inverse agonist project (AID 651615). Particulars: Gal4-VP16 luciferase reporter cells, at 3.6 µM, stronger effect = higher value.

Chain of Nuclear receptor coactivator 1 (Homo sapiens) (Q15788 whole entry, looked up, the tested form may be a part): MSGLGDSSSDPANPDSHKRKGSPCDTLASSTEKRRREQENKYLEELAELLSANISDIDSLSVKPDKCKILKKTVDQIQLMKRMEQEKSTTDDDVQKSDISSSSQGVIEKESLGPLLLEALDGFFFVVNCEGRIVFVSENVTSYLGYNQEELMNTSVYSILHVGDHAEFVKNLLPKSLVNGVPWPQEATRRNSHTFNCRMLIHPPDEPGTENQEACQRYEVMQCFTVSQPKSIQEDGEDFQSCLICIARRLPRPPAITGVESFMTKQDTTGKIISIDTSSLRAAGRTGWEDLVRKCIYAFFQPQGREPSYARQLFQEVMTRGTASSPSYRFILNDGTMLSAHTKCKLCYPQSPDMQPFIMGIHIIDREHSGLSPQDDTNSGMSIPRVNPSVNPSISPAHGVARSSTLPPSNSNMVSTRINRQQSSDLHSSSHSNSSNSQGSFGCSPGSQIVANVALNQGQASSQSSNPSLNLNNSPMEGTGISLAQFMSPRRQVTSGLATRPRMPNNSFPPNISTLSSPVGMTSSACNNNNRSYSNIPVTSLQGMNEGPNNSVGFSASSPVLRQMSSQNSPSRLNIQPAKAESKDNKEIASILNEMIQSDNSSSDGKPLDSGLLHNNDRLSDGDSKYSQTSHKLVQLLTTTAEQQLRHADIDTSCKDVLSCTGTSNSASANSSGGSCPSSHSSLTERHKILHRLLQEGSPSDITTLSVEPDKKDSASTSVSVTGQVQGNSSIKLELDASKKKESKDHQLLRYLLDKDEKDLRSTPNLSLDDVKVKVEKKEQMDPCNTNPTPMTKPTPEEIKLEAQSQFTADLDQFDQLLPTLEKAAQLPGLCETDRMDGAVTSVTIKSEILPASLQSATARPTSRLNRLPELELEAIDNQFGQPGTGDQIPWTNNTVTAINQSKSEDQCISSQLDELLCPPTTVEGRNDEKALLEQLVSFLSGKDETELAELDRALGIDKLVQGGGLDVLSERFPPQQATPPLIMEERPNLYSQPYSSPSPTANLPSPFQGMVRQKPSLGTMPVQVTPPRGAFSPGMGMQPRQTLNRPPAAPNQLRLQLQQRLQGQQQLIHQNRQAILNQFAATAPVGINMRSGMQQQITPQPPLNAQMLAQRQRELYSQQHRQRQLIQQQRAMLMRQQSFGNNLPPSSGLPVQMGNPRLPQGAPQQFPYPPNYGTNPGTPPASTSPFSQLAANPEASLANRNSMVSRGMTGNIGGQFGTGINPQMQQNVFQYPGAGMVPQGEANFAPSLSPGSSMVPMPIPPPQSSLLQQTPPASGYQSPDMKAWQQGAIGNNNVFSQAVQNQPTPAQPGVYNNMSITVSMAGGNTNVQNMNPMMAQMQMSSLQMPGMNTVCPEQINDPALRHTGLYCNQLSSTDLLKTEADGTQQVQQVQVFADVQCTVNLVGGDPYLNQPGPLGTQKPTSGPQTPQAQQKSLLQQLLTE

For `Cc1ccc(C#CC[N+]2(CC#Cc3ccc(C)cc3)CCCCC2)cc1`, the inhibition was 32.6% in experiment [1]; 36.3% (active) in experiment [2]; 40.5% (active) in experiment [3]; 74.2% (active) in experiment [4]; 65.3% (active) in experiment [5]; 67.5% (active) in experiment [6].
Take `O=C(NCc1ccccc1)c1cccc(NC(=O)c2ccccc2)c1`: the inhibition was -0.73% in experiment [1]; 39.8% (active) in experiment [2]; 32.8% (active) in experiment [3]; 52.4% (active) in experiment [4]; 59.2% (active) in experiment [5]; 62% (active) in experiment [6].
In the case of `Cc1ccc(S(=O)(=O)CC2CSc3nc4ccccc4n32)cc1` (stereo not drawn), the inhibition was -13.8% in experiment [1]; 33.3% (active) in experiment [2]; 22.6% in experiment [3]; 65.3% (active) in experiment [4]; 54.6% (active) in experiment [5]; 50.7% (active) in experiment [6].
For `CN(C)CCN1C(=O)c2cccc3cc([N+](=O)[O-])cc(c23)C1=O`, the inhibition in experiment [1] is -146%; in experiment [2], 47.5% (active); in experiment [3], 67% (active); in experiment [4], 96.7% (active); in experiment [5], 84.4% (active); in experiment [6] it was 68.2% (active).
As to `Cc1ccc(S(=O)(=O)/N=C(\CCl)N2CCOCC2)cc1`, the inhibition is -32.5% in experiment [1]; -30.7% in experiment [2]; 23.9% in experiment [3]; 50.2% (active) in experiment [4]; 52.1% (active) in experiment [5]; -22.8% in experiment [6].
With `O=C(Nc1nonc1NC(=O)c1cccs1)c1cccs1`, the inhibition in experiment [1] is -7.76%; in experiment [2] it was 21.9%; in experiment [3] it was 30.2% (active); in experiment [4] it was 64.1% (active); in experiment [5] it was 66% (active); in experiment [6], 52.7% (active).
With `COc1ccc(NS(=O)(=O)c2ccc(-c3cnc(C4CC4)o3)cc2)cc1OC`, the inhibition in experiment [1] was -15.9%; in experiment [2], 37.2% (active); in experiment [3] it was 53.2% (active); in experiment [4], 77.5% (active); in experiment [5], 78.8% (active); in experiment [6], 31.6% (active).
`NC(=O)[C@H]1CC2(CC(c3cccc(NC(=O)COc4ccc(Cl)cc4)c3)=NO2)CN1C(=O)Cc1ccc([N+](=O)[O-])cc1` (stereo partly drawn): the inhibition in experiment [1] is 8.04%; in experiment [2], 39.5% (active); in experiment [3], 13.5%; in experiment [4], 55.8% (active); in experiment [5], 50.3% (active); in experiment [6] it was 52.5% (active).
Regarding `CCCCn1c2c(c(=N)c3c1CCC3)CCC2`, the inhibition was 4.17% in experiment [1]; 33.1% (active) in experiment [2]; 26.5% in experiment [3]; 80.5% (active) in experiment [4]; 61.9% (active) in experiment [5]; 61% (active) in experiment [6].
With `COc1ccc(-c2coc3c(C(=O)NCc4ccc(OC)c(OC)c4)cccc23)c(C)c1`, the inhibition was -32% in experiment [1]; 41.2% (active) in experiment [2]; 28% (active) in experiment [3]; 80.8% (active) in experiment [4]; 49% (active) in experiment [5]; 57.8% (active) in experiment [6].
With `CCOC(=O)c1cc(C#N)c(N2CCN(C(=O)c3cccc(C(F)(F)F)c3)CC2)nc1C(F)(F)F`, the inhibition is 15.6% in experiment [1]; 29.2% (active) in experiment [2]; 15.5% in experiment [3]; 48.8% (active) in experiment [4]; 51.3% (active) in experiment [5]; 32.3% (active) in experiment [6].
For `Cc1c(C(C)C)c(=O)n(-c2ccc(S(=O)(=O)NCc3ccccc3)cc2)n1C`, the inhibition in experiment [1] was -18.5%; in experiment [2], 30.9% (active); in experiment [3], 16.5%; in experiment [4] it was 54.3% (active); in experiment [5] it was 55.1% (active); in experiment [6] it was 44.1% (active).
With `Cc1cccc(-n2ncc3c2CCCC3NC(=O)c2ccncc2)c1C` (stereo not drawn), the inhibition was -10.4% in experiment [1]; 26.6% (active) in experiment [2]; 14.7% in experiment [3]; 54.5% (active) in experiment [4]; 52.1% (active) in experiment [5]; 44% (active) in experiment [6].

As a reminder, the inhibition is the relative decrease from the control value, in per cent.
